We go through 35 molecules from PubChem BioAssay.

A number with no mark means an inactive call. The source made the active and inactive calls.

One assay in a line: plasmodial surface anion channel blockers, osmotic lysis – cell-based, P. falciparum Indochina, OD700, 2 h, primary screen (AID 1155).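 Also: lysis reports solute entry through the parasite surface anion channel PSAC.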 As to conditions: P. falciparum Indochina infected erythrocytes, higher = more signal, called active from +8 up or from −8 down.
On to `COc1ccc(CCNC(=O)[C@@]2(Sc3ccc(C)cc3)CC(=O)N(Cc3cc(C(F)(F)F)cc(C(F)(F)F)c3)[C@@H]2c2ccc(CO)cc2I)cc1`, for which the z-score was 1.25.

Take `CN(C)CCCNC(=O)[C@@H]1c2ccccc2C(=O)N(Cc2ccc(OC(F)(F)F)cc2)[C@H]1c1ccc(CO)cc1`: the z-score was 0.81. In the case of `COCCCNC(=O)[C@@]1(Sc2ccc(C)cc2)CC(=O)N(C2Cc3ccccc3C2)[C@@H]1c1ccc(CO)cc1I`, the z-score was 0.427.

Turning to `CCCCC(CC)C(O)C1C=CC2C(=O)N(c3ccccc3)C(=O)C2N1Nc1ccc([N+](=O)[O-])cc1` (stereo unspecified), the z-score is 0.724. Turning to `CC(C)C(=C=CC[C@@H](O)c1ccccc1OCCO)C[C@@H](O)COCc1ccccc1`, the z-score was 2.19.

In the case of `C[C@H]1C2=C3C(CC[C@H]4C(OCc5ccc(F)cc5C(F)(F)F)OC[C@](C)([C@@H]34)N(C(=O)OC(C)(C)C)C2)C2COC(=O)OCC21` (stereo partly specified), the z-score was 0.368.

Regarding `CCOC(=CC(=O)OC)CC(O)c1cccc(Cl)c1` (stereo unspecified), the z-score is 0.101.

For the molecule `COc1cc(OC)c(C(O)C2C=CC3C(=O)N(c4ccccc4)C(=O)C3N2Nc2ccc(C#N)cc2)cc1Br` (stereo unspecified), the z-score was 11.4 (active). The same measure, in the same setting: for `CN(C)CCCNC(=O)[C@@H]1c2ccccc2C(=O)N(CC23CC4CC(CC(C4)C2)C3)[C@H]1c1ccc(CO)cc1` the value was 0.964. The same measure, in the same setting: in the case of `COc1cc2c(cc1OC)CN(C(=O)[C@H]1[C@@H]3C(=O)O[C@@H](c4ccccc4)[C@@H](c4ccccc4)N3[C@@H](c3ccc(OCCO)cc3)[C@]13C(=O)Nc1ccc(C#CCCO)cc13)CC2` it was 1.8. Turning to `COCCOC(=O)N1C(=O)[C@@]2(c3cc(C#CC4=CCCCC4)ccc31)[C@H](c1ccccc1OCCO)N1[C@H](c3ccccc3)[C@H](c3ccccc3)OC(=O)[C@H]1[C@@H]2C(=O)N1CCc2cc(OC)c(OC)cc2C1`, the z-score was 1.85.

The next assay is described as follows: changes in parasitized red cell lysis, either direction – P. falciparum Indochina, OD700, 3 h, PSAC antagonist project, primary screen (AID 1156). Particulars: P. falciparum-infected erythrocytes, osmotic lysis, higher = more signal, called active from +8 up or from −8 down.
Consider `C=CC[C@@]12N=C(c3ccc(OCCCO)cc3)O[C@@H]1c1ccccc1N(CCS(=O)(=O)c1ccccc1)C2=O`, for which the z-score is 3.7.

With `CN(C)CCCNC(=O)[C@@]1(C)c2ccccc2C(=O)N(Cc2cc(C(F)(F)F)cc(C(F)(F)F)c2)[C@H]1c1ccc(CO)cc1`, the z-score is 2.17.

With `CC(C)NC(=O)[C@@]1(C)c2ccccc2C(=O)N(C(C)C)[C@H]1c1ccc(CO)cc1`, the z-score is 0.702. The same measure, in the same setting: for `O=C(N1CCCCC1)[C@@]1(Cc2ccccc2)COC(c2ccc(OCCCO)cc2)=N1` the value was 1.32; for `O=C1C[C@@](C(=O)NCC(F)(F)F)(c2ccc([N+](=O)[O-])cc2)[C@@H](c2ccc(CO)cc2)N1C1CCCCC1`, 1.29; for `O=C1c2ccccc2[C@](Cc2ccccc2I)(C(=O)NCc2ccccc2)[C@H](c2ccc(CO)cc2)N1C1CCCCC1`, 0.0371. Take `C=CC[C@@]1(C(=O)N2CCCCC2)N=C(c2ccc(OCCCO)cc2)O[C@@H]1c1ccccc1`: the z-score is 2.02. The same measure, in the same setting: in the case of `C=CCOC(=O)[C@@H]1[C@H]2C(=O)O[C@H](c3ccccc3)[C@H](c3ccccc3)N2[C@H](c2ccc(OCCOC(=O)[C@H]3C[C@H]4C(=O)N[C@@H](CCCC[N+](C)(C)C)C(=O)N4[C@H]3c3ccc(O)cc3)cc2)[C@@]12C(=O)Nc1ccc(I)cc12` it was 0.511. Turning to `C[C@H]1ON(c2ccc(C(=O)OC(C)(C)C)cc2)[C@@H](c2ccc(O)cc2)[C@@H]1C(=O)N1C(=O)OC[C@@H]1c1ccccc1`, the z-score is 0.166.

On to `Cc1c(NC(=O)/C(C#N)=C/C=C/c2ccccc2[N+](=O)[O-])c(=O)n(-c2ccccc2)n1C`, for which the z-score was 0.681. On to `CC(C)(C)OC(=O)CC[C@]1(C(=O)NCCN2CCOCC2)N=C(c2ccc(OCCCO)cc2)O[C@H]1c1ccccc1N=[N+]=[N-]`, for which the z-score is 2.64. Consider `CCOC(=O)[C@H]1C/C=C/C[C@H](C(=O)OCC)C(=O)O[C@H]2[C@@H](OC)O[C@H](CO)[C@@H](OC(=O)Nc3ccc(OC)cc3)[C@@H]2OC1=O`, for which the z-score is -0.0986. Still for that read-out and setting: in the case of `O=C1NC(=O)C2C1C=CC(C(O)c1c(F)cccc1Cl)N2Nc1ccccn1` (stereo unspecified) it was -0.254.

For the molecule `COc1ccc([Si](C)(C)[C@@H]2[C@@H](CCO)O[C@]3(C(=O)N(Cc4cccc(N5C(=O)c6ccccc6Oc6ccccc65)c4)c4ccccc43)[C@H]2C)cc1`, the z-score is 0.207.

In the case of `Cc1ccc(S[C@]2(C(=O)NCc3ccccc3)CC(=O)N(C(C)C)[C@@H]2c2ccc(CO)cc2I)cc1`, the z-score is 0.121. Still for that read-out and setting: in the case of `CC(C)CCC[C@@H](C)[C@H]1CC[C@@]2(C)C3=C(CC[C@]12C)[C@@]1(C)CC[C@H](OC(=O)c2ccc(Br)cc2)C(C)(C)C1CC3` (stereo partly specified) it was -0.149; in that of `NC(=O)N1C(=O)C2C(C1=O)C1C=C(c3ccc(CO)cc3)C2C(C2CC2)N1Cc1sc2ccccc2c1Cl` (stereo unspecified), 0.777. In the case of `C=CCN1C(=O)[C@@]2(O[C@@H](CCn3cc([C@H](O)c4ccccc4)nn3)[C@H]([Si](C)(C)c3ccc(OC)cc3)[C@H]2C)c2ccccc21`, the z-score was 1.04. Still for that read-out and setting: in the case of `CC1CC/C=C\[C@H]2OC34C=CCN(CCN5CCOCC5)C(=O)[C@H]3N(CCO)C(=O)[C@@H]4C2C(=O)O1` (stereo partly specified) it was -0.174; in that of `C=CCOC(=O)[C@H]1[C@@H]2C(=O)O[C@@H](c3ccccc3)[C@@H](c3ccccc3)N2[C@@H](c2ccc(OCCOC(=O)[C@H]3C[C@H]4C(=O)N[C@@H](Cc5ccccc5)C(=O)N4[C@H]3c3ccc(O)cc3)cc2)[C@]12C(=O)Nc1ccc(I)cc12`, 0.28; in that of `COc1ccc(C#Cc2ccc3c(c2)[C@]2(C(=O)N3)[C@H](C(=O)N3CCc4cc(OC)c(OC)cc4C3)[C@H]3C(=O)O[C@H](c4ccccc4)[C@H](c4ccccc4)N3[C@@H]2c2ccc(O)cc2)cc1`, -0.103. Still for that read-out and setting: for `O=C1O[C@@H](c2ccccc2)[C@@H](c2ccccc2)N2[C@@H](c3ccccc3OCCO)[C@]3(C(=O)Nc4ccccc43)[C@@H](C(=O)NC[C@H](O)c3ccccc3)[C@H]12` the value was -0.526; for `C[C@]1(C(=O)NC2CC2)c2ccccc2C(=O)N(Cc2ccc(OC(F)(F)F)cc2)[C@H]1c1ccc(CO)cc1`, 4.64.

`NC(=O)NCC#Cc1ccc2c(c1)[C@]1(C(=O)N2)[C@H](C(=O)Nc2nc3ccccc3s2)[C@H]2C(=O)O[C@H](c3ccccc3)[C@H](c3ccccc3)N2[C@@H]1c1ccc(O)cc1`: the z-score is 0.962. On the same count and under the same terms, in the case of `COc1ccc(CCNC(=O)[C@@]2(Sc3ccc(C)cc3)CC(=O)N(Cc3cc(C(F)(F)F)cc(C(F)(F)F)c3)[C@@H]2c2ccc(CO)cc2I)cc1` it was -0.459; in that of `CN(C)CCCNC(=O)[C@@H]1c2ccccc2C(=O)N(Cc2ccc(OC(F)(F)F)cc2)[C@H]1c1ccc(CO)cc1`, 3. The same measure, in the same setting: in the case of `COCCCNC(=O)[C@@]1(Sc2ccc(C)cc2)CC(=O)N(C2Cc3ccccc3C2)[C@@H]1c1ccc(CO)cc1I` it was -0.23; in that of `CCCCC(CC)C(O)C1C=CC2C(=O)N(c3ccccc3)C(=O)C2N1Nc1ccc([N+](=O)[O-])cc1` (stereo unspecified), 0.369. As for `CC(C)C(=C=CC[C@@H](O)c1ccccc1OCCO)C[C@@H](O)COCc1ccccc1`, the z-score was -1.43. On the same count and under the same terms, in the case of `C[C@H]1C2=C3C(CC[C@H]4C(OCc5ccc(F)cc5C(F)(F)F)OC[C@](C)([C@@H]34)N(C(=O)OC(C)(C)C)C2)C2COC(=O)OCC21` (stereo partly specified) it was 1.19; in that of `CCOC(=CC(=O)OC)CC(O)c1cccc(Cl)c1` (stereo unspecified), 0.898; in that of `COc1cc(OC)c(C(O)C2C=CC3C(=O)N(c4ccccc4)C(=O)C3N2Nc2ccc(C#N)cc2)cc1Br` (stereo unspecified), 1.39.

With `CN(C)CCCNC(=O)[C@@H]1c2ccccc2C(=O)N(CC23CC4CC(CC(C4)C2)C3)[C@H]1c1ccc(CO)cc1`, the z-score was 0.648. On the same count and under the same terms, in the case of `COc1cc2c(cc1OC)CN(C(=O)[C@H]1[C@@H]3C(=O)O[C@@H](c4ccccc4)[C@@H](c4ccccc4)N3[C@@H](c3ccc(OCCO)cc3)[C@]13C(=O)Nc1ccc(C#CCCO)cc13)CC2` it was 0.796; in that of `COCCOC(=O)N1C(=O)[C@@]2(c3cc(C#CC4=CCCCC4)ccc31)[C@H](c1ccccc1OCCO)N1[C@H](c3ccccc3)[C@H](c3ccccc3)OC(=O)[C@H]1[C@@H]2C(=O)N1CCc2cc(OC)c(OC)cc2C1`, 0.578.
